Test results: PubChem BioAssay (NCATS)
Results filed as inconclusive are left out. Where a call stands in place of a potency, no number is given. Activity calls are given as the source filed them. Unless noted, calls follow the shape of the dose curve; as a rule, active = well fitted curve in the direction sought with a large enough effect; inconclusive = small, poorly fitted or top-dose-only effect, or another doubt; inactive = no such curve, though single readings can be large; an effect the other way counts as inactive or inconclusive.

Experiments:
[1] = Cytotoxicity counterscreen for NFkB agonists and antagonists (AID 624476);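 also: cells exposed to compound for 48 hours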; also: potency is read from the fitted curve at half-maximal effect
[2] = qHTS Assay for Identification of Small Molecule Agonists for NFkB Signaling Pathway. (AID 624478);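 also: compounds tested together with TNF alpha at its EC50 of 10 pM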
Procedure, shortened: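 Read-out: 460/530 nm emission at 405 nm excitation after 2 h LiveBLAzer loading; ME-180 NFkB-bla reporter cells exposed 5 h at 37 C to compounds with 10 pM TNF alpha final.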

[3] = qHTS Assay for Identification of Small Molecule Antagonists for NFkB Signaling Pathway. (AID 624479; calls by dose curve;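 also: pathway stimulated with TNF alpha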; also: potency is read from the fitted curve at half-maximal effect)
[4] = Cell Proliferation Assay against the HBL1 Cell Line (AID 651646); details: HBL1 DLBCL cells; at 46.1 µM (top of the series) unless noted;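 also: cells exposed to compound for 48 h before reading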
Procedure, shortened: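 HBL1, 500 cells/well, RPMI no phenol red + 5% FBS; cpd pinned, 48 h 37C/5% CO2; CellTiter-Glo, 15 min RT, luminescence. % activity: DMSO = 100%, bortezomib 9.2 uM final = 0%.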

[5] = Cell Proliferation Assay against the TMD8 Cell Line (Caspase readout at 8 hrs) (AID 651713); also: potency is read from the fitted curve at half-maximal effect
Procedure, shortened: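 Apoptosis readout: caspase 3/7 luminescence (Caspase-Glo), 15 min RT. Cells: TMD8, 500/well, RPMI + 5% FBS, no phenol red. Exposure 8 h, 37C. % activity vs DMSO = 0, bortezomib 9.2 uM final = 100.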

[6] = Cell Proliferation Assay against the TMD8 Cell Line (AID 651645); details: TMD8 DLBCL cell line proliferation/viability; at 46.1 µM (top of the series) unless noted;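 also: cells exposed to compound for 48 h before reading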
Procedure, shortened: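 500 TMD8 cells/well, RPMI + Glutamax, no phenol red, 5% FBS; cpd added immediately; 48 h, 37C, 5% CO2; CellTiter-Glo, luminescence. Controls: DMSO = 100%, bortezomib 9.2 uM final = 0%.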

[7] = Cell Proliferation Assay against the TMD8 Cell Line (Caspase readout at 16 hrs) (AID 651712); also: potency is read from the fitted curve at half-maximal effect
Procedure, shortened: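 Caspase-Glo luminescence after 16 h compound exposure of TMD8 cells, 37 °C, 5% CO2. Medium: RPMI without phenol red, 5% FBS. Normalisation: DMSO = 0%, bortezomib 9.2 uM final = 100%.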

What does the source list for O=S(=O)(N=Cc1c(O)ccc2ccccc12)c1cccs1?
Potency [1]: inactive; outcome [2]: inactive; Potency [3]: inactive; viability, percent of control [4]: 72.6%; Potency [5]: inactive

What does the source list for Cc1cnc(Nc2ccc(OCCN3CCCC3)cc2)nc1Nc1cccc(S(=O)(=O)NC(C)(C)C)c1?
Potency [1]: inactive; outcome [2]: inactive; Potency [3]: inactive; viability, percent of control [4]: 65.3%; Potency [5]: inactive

Which Potency [1] does the source give for COc1ccc(-c2ccc3c(N4CCOCC4)nc(N4C[C@@H](C)O[C@@H](C)C4)nc3n2)cc1CO here?
The Potency was “inactive”.

And the outcome [2]?
Its outcome is “inactive”.

And the Potency [3]?
Its Potency is “inactive”.

What about the viability (% of control) [6] of the same compound?
The viability (% of control) was 29.5%.

And the viability, percent of control [4]?
Its viability, percent of control is 57.7%.

And the Potency [5]?
The Potency was “inactive”.

With COc1c(Cl)cc2c([nH]c3cnccc32)c1NC(=O)c1cccnc1C as the compound, how does the Potency [1] read?
Its Potency is “inactive”.

And the outcome [2]?
The outcome was “inactive”.

And the viability (% of control) [6]?
Its viability (% of control) is 68.9%.

And the viability, percent of control [4]?
Its viability, percent of control is 62.3%.

With CCCS(=O)(=O)Nc1ccc(F)c(C(=O)c2c[nH]c3ncc(Cl)cc23)c1F as the compound, how does the Potency [1] read?
Its Potency is “inactive”.

And the outcome [2]?
The outcome was “inactive”.

What about the Potency [3] of the same compound?
Its Potency is 11.9 µM (active).

What about the viability, percent of control [4] of the same compound?
Its viability, percent of control is 70.6%.

With CO[C@@H]1[C@H](N(C)C(=O)c2ccccc2)C[C@H]2O[C@]1(C)n1c3ccccc3c3c4c(c5c6ccccc6n2c5c31)C(=O)NC4 as the compound, how does the Potency [1] read?
Its Potency is “inactive”.

What about the outcome [2] of the same compound?
Its outcome is “inactive”.

What about the Potency [3] of the same compound?
The Potency was “inactive”.

What about the viability, percent of control [4] of the same compound?
Its viability, percent of control is 23%.

What about the Potency [7] of the same compound?
The Potency was 2.09 µM (active).

With COc1ccc(CCN2CCN(CCCc3ccccc3)CC2)cc1OC as the compound, how does the Potency [1] read?
The Potency was “inactive”.

And the outcome [2]?
The outcome was “inactive”.

What about the Potency [3] of the same compound?
Its Potency is “inactive”.

What about the viability (% of control) [6] of the same compound?
Its viability (% of control) is 83.9%.

What about the viability, percent of control [4] of the same compound?
The viability, percent of control was 85.9%.

And the Potency [5]?
Its Potency is “inactive”.

With Cc1ccc(NC(=O)c2cccc(C(C)(C)C#N)c2)cc1Nc1ccc2ncn(C)c(=O)c2c1 as the compound, how does the Potency [1] read?
The Potency was “inactive”.

And the outcome [2]?
The outcome was “inactive”.

And the viability (% of control) [6]?
The viability (% of control) was 11.7%.

What about the viability, percent of control [4] of the same compound?
Its viability, percent of control is 41.4%.

What about the Potency [7] of the same compound?
The Potency was 26.4 µM (active).

What does the source list for CS(=O)(=O)c1cccc(CNc2nc(Nc3ccc4c(c3)CCC(=O)N4)ncc2C(F)(F)F)c1?
Potency [1]: inactive; outcome [2]: inactive; Potency [3]: inactive; viability, percent of control [4]: 120%; Potency [5]: inactive

Which results are given for CCC(=O)N[C@H]1CC[C@H](C(=O)N(C)c2ccc(-c3nc4ccccc4o3)cc2)C1?
Potency [1]: inactive; outcome [2]: inactive; Potency [3]: inactive; viability, percent of control [4]: 74.7%; Potency [7]: inactive; Potency [5]: inactive

With CC(C)c1onc(-c2c(Cl)cccc2Cl)c1COc1ccc(/C=C/c2cccc(C(=O)O)c2)c(Cl)c1 as the compound, how does the Potency [1] read?
Its Potency is 11.8 µM (active).

What about the outcome [2] of the same compound?
The outcome was “inactive”.

And the Potency [3]?
Its Potency is 21.1 µM (active).

What about the viability, percent of control [4] of the same compound?
Its viability, percent of control is 75.2%.

With O=C(C1CC1)N1CC[C@@H](Cn2c(-c3ccc(-c4ccc5occc5c4)cc3)nc3cnccc32)C1 as the compound, how does the Potency [1] read?
Its Potency is “inactive”.

And the outcome [2]?
The outcome was “inactive”.

What about the viability (% of control) [6] of the same compound?
Its viability (% of control) is 5.56%.

What about the viability, percent of control [4] of the same compound?
Its viability, percent of control is 48.4%.

And the Potency [7]?
The Potency was 8.33 µM (active).

What about the Potency [5] of the same compound?
The Potency was 26.4 µM (active).

With O=c1[nH]c(-c2ccc(C(F)(F)F)cc2)nc2c1CSCC2 as the compound, how does the Potency [1] read?
The Potency was “inactive”.

And the outcome [2]?
Its outcome is “inactive”.

What about the Potency [3] of the same compound?
The Potency was “inactive”.

And the viability (% of control) [6]?
The viability (% of control) was 82.1%.

And the viability, percent of control [4]?
The viability, percent of control was 105%.

What about the Potency [5] of the same compound?
The Potency was “inactive”.

What does the source list for Oc1cccc(-c2nc(N3CCOCC3)c3oc4ncccc4c3n2)c1?
Potency [1]: 0.0833 µM (active); outcome [2]: inactive; viability (% of control) [6]: 16.2%; viability, percent of control [4]: 42.6%

Which results are given for CCc1cncnc1N1CCN(Cc2nc3ccc(C(F)(F)F)cc3[nH]2)CC1?
Potency [1]: inactive; outcome [2]: inactive; Potency [3]: inactive; viability (% of control) [6]: 56.3%; viability, percent of control [4]: 82.4%; Potency [5]: inactive

For CCCCCCCc1ccc(CCc2cccc(O)c2C(=O)O)cc1, which Potency [1] is on record?
The Potency was 23.5 µM (active).

And the outcome [2]?
Its outcome is “inactive”.

What about the viability (% of control) [6] of the same compound?
Its viability (% of control) is 64.1%.

And the viability, percent of control [4]?
The viability, percent of control was 51.5%.

For COc1nc(-c2ccc3c(c2)OCO3)n(-c2ccc(NC(=O)CSc3ccccc3)cc2)n1, which Potency [1] is on record?
Its Potency is “inactive”.

And the outcome [2]?
Its outcome is “inactive”.

And the Potency [3]?
Its Potency is “inactive”.

What about the viability (% of control) [6] of the same compound?
Its viability (% of control) is 60.1%.

And the viability, percent of control [4]?
Its viability, percent of control is 68.5%.

What about the Potency [5] of the same compound?
Its Potency is “inactive”.

Which Potency [1] does the source give for Cc1ccc2c(c1)C(=O)[C@@]1(O)CCN(c3ccccc3)C1=N2 here?
The Potency was “inactive”.

And the outcome [2]?
Its outcome is “inactive”.

What about the Potency [3] of the same compound?
Its Potency is “inactive”.

What about the viability, percent of control [4] of the same compound?
Its viability, percent of control is 74.4%.

What about the Potency [7] of the same compound?
Its Potency is “inactive”.

And the Potency [5]?
The Potency was “inactive”.

With CNC(=O)c1ccc(C)c(-n2c(C)cc(OCc3ccc(F)cc3F)c(Br)c2=O)c1 as the compound, how does the Potency [1] read?
Its Potency is “inactive”.

And the outcome [2]?
Its outcome is “inactive”.

What about the Potency [3] of the same compound?
Its Potency is “inactive”.

And the viability, percent of control [4]?
The viability, percent of control was 44.5%.

With O=C(c1cc(Cc2n[nH]c(=O)c3ccccc23)ccc1F)N1CCN(C(=O)C2CC2)CC1 as the compound, how does the Potency [1] read?
Its Potency is “inactive”.

And the outcome [2]?
The outcome was “inactive”.

What about the Potency [3] of the same compound?
Its Potency is “inactive”.

And the viability (% of control) [6]?
The viability (% of control) was 58.9%.

And the viability, percent of control [4]?
The viability, percent of control was 64.8%.

And the Potency [5]?
Its Potency is “inactive”.

For CN(C(=O)c1ccc(F)cc1C(F)(F)F)C1CCN(c2nnc(-c3ccnn3C)c3ccccc23)CC1, which Potency [1] is on record?
The Potency was “inactive”.

What about the outcome [2] of the same compound?
Its outcome is “inactive”.

And the Potency [3]?
The Potency was “inactive”.

What about the viability, percent of control [4] of the same compound?
The viability, percent of control was 65.3%.

What about the Potency [5] of the same compound?
The Potency was “inactive”.

Which results are given for NC(=O)C1CCCc2c1[nH]c1ccc(Cl)cc21 (configuration not stated)?
Potency [1]: inactive; outcome [2]: inactive; Potency [3]: inactive; viability, percent of control [4]: 73.1%; Potency [5]: inactive

With O=C(O)[C@@H](c1ccc(OCc2ccc3ccccc3n2)cc1)C1CCCC1 as the compound, how does the Potency [1] read?
The Potency was “inactive”.

And the outcome [2]?
The outcome was “inactive”.

And the Potency [3]?
The Potency was “inactive”.

And the viability, percent of control [4]?
Its viability, percent of control is 92.8%.

What about the Potency [7] of the same compound?
The Potency was “inactive”.

And the Potency [5]?
Its Potency is “inactive”.

What does the source list for COc1ccccc1-c1cccc(-c2c(O)c3cc(C#N)c(Cl)cc3[nH]c2=O)c1?
Potency [1]: inactive; outcome [2]: inactive; viability (% of control) [6]: 86.6%; viability, percent of control [4]: 80.1%; Potency [7]: inactive

For O=C(C=Cc1ccc(/C=C/C(=O)Nc2ccc(C3=NCCN3)cc2)cc1)Nc1ccc(C2=NCCN2)cc1, which Potency [1] is on record?
The Potency was “inactive”.

And the outcome [2]?
Its outcome is “inactive”.

What about the Potency [3] of the same compound?
Its Potency is “inactive”.

And the viability (% of control) [6]?
The viability (% of control) was 92.1%.

What about the viability, percent of control [4] of the same compound?
Its viability, percent of control is 97.4%.

What about the Potency [5] of the same compound?
The Potency was “inactive”.

With CCC(C)n1ncn(-c2ccc(N3CCN(c4ccc(OC[C@H]5CO[C@](Cn6cncn6)(c6ccc(Cl)cc6Cl)O5)cc4)CC3)cc2)c1=O (some centres not stated) as the compound, how does the viability, percent of control [4] read?
The viability, percent of control was 77%.

And the Potency [5]?
Its Potency is “inactive”.

Which outcome [2] does the source give for CCn1c(-c2nonc2N)nc2c(C#CC(C)(C)O)ncc(OC[C@H]3CCCNC3)c21 here?
Its outcome is “inactive”.

And the viability, percent of control [4]?
The viability, percent of control was 70.2%.

What does the source list for Cc1cc2c(F)c(Oc3ncnn4cc(OC[C@@H](C)O)c(C)c34)ccc2[nH]1?
outcome [2]: inactive; viability, percent of control [4]: 34.5%; Potency [5]: inactive

With Cc1cc([C@@H](C)Nc2ccccc2C(=O)O)c2nc(N3CCOCC3)cc(=O)n2c1 as the compound, how does the outcome [2] read?
Its outcome is “inactive”.

What about the Potency [3] of the same compound?
The Potency was “inactive”.

And the viability (% of control) [6]?
The viability (% of control) was 14.9%.

And the viability, percent of control [4]?
Its viability, percent of control is 45.6%.

What about the Potency [5] of the same compound?
Its Potency is “inactive”.
